For eight sequences, binding signal results are on record in publication PMC11006913.

Common to all, as to assay: PBM; 200 nM protein, PBS
Common to all, as to settings: dsDNA, one strand shown

The target of assay [1] is HOXB9 (Homo sapiens, UniProt P17482 171-250, T197M).
Assay [2] addresses HOXB9 (Homo sapiens, UniProt P17482 171-250).
The target of assay [3] is HOXB9 (Homo sapiens, UniProt P17482 171-250, R186Q).
Assay [4] has as its target HOXA2 (Homo sapiens, UniProt O43364 129-215, R185T).
The target in assay [5] is HOXA2 (Homo sapiens, UniProt O43364 129-215, R185K).
Assay [6] has as its target HOXA2 (Homo sapiens, UniProt O43364 129-215, Y150S).
The target in assay [7] is HOXA2 (Homo sapiens, UniProt O43364 129-215).
Assay [8] addresses VAX1 (Homo sapiens, UniProt Q5SQQ9 86-172).
In assay [9] the target is VAX1 (Homo sapiens, UniProt Q5SQQ9 86-172, T142I).
The target in assay [10] is VAX1 (Homo sapiens, UniProt Q5SQQ9 86-172, K157R).
Assay [11] concerns the target MSX2 (Homo sapiens, UniProt P35548 130-214, R199I).
The target in assay [12] is MSX2 (Homo sapiens, UniProt P35548 130-214).
The target in assay [13] is MSX2 (Homo sapiens, UniProt P35548 130-214, F161Y).
The target of a further assay is T1, NKX2-6 (Homo sapiens, UniProt A6NCS4 118-204, R150C).
T1 sequence: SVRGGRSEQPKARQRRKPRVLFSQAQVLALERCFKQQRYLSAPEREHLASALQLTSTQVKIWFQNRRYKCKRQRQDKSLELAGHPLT

The target in assay [14] is ALX3 (Homo sapiens, UniProt O95076 139-225, N203Q).
In assay [15] the target is ALX3 (Homo sapiens, UniProt O95076 139-225).
In assay [16] the target is ALX3 (Homo sapiens, UniProt O95076 139-225, L168Q).
In assay [17] the target is ALX3 (Homo sapiens, UniProt O95076 139-225, L168V).
Assay [18] deals with ALX3 (Homo sapiens, UniProt O95076 139-225, N203S).
For assay [19], the target named is HOXD13 (Homo sapiens, UniProt P35453 263-343, T313R).
For assay [20], the target named is HOXD13 (Homo sapiens, UniProt P35453 263-343).
For assay [21], the target named is HOXD13 (Homo sapiens, UniProt P35453 263-343, T313A).
Assay [22] has as its target NKX3-2 (Homo sapiens, UniProt P78367 192-278, P234S).
Assay [23] addresses NKX3-2 (Homo sapiens, UniProt P78367 192-278).

HOXB9 (Homo sapiens, UniProt P17482 171-250), sequence (P17482 171-250): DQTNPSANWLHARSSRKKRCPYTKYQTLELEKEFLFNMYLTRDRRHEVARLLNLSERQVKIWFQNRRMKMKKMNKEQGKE
HOXB9 (Homo sapiens, UniProt P17482 171-250, T197M), sequence (P17482 171-250 T197M): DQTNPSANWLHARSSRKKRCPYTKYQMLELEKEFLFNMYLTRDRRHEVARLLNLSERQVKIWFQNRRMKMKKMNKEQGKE
HOXB9 (Homo sapiens, UniProt P17482 171-250, R186Q), sequence (P17482 171-250 R186Q): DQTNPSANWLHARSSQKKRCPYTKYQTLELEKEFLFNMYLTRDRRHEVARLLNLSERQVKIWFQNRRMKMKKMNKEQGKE
MSX2 (Homo sapiens, UniProt P35548 130-214, R199I), sequence (P35548 130-214 R199I): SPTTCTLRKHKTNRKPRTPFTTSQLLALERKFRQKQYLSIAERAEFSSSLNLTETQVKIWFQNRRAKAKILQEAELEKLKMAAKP
HOXA2 (Homo sapiens, UniProt O43364 129-215, R185K), sequence (O43364 129-215 R185K): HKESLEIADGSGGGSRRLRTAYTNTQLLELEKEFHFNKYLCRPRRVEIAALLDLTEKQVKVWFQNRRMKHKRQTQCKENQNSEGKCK
MSX2 (Homo sapiens, UniProt P35548 130-214, F161Y), sequence (P35548 130-214 F161Y): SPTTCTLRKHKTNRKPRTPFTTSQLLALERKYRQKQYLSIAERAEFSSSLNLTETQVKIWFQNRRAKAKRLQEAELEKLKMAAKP
MSX2 (Homo sapiens, UniProt P35548 130-214), sequence (P35548 130-214): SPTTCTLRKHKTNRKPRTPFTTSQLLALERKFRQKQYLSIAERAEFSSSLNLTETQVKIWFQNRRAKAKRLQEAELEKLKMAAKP
HOXA2 (Homo sapiens, UniProt O43364 129-215, Y150S), sequence (O43364 129-215 Y150S): as the sequence (O43364 129-215 R185K) above, with Y22S, K57R counted along it
HOXA2 (Homo sapiens, UniProt O43364 129-215, R185T), sequence (O43364 129-215 R185T): as the sequence (O43364 129-215 R185K) above, with K57T counted along it
HOXA2 (Homo sapiens, UniProt O43364 129-215), sequence (O43364 129-215): as the sequence (O43364 129-215 R185K) above, with K57R counted along it
VAX1 (Homo sapiens, UniProt Q5SQQ9 86-172, K157R), sequence (Q5SQQ9 86-172 K157R): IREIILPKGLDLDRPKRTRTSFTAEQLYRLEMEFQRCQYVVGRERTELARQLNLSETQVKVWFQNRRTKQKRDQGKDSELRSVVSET
HOXD13 (Homo sapiens, UniProt P35453 263-343, T313R), sequence (P35453 263-343 T313R): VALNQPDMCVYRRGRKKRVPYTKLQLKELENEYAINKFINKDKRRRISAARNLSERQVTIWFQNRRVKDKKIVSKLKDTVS
ALX3 (Homo sapiens, UniProt O95076 139-225, L168Q), sequence (O95076 139-225 L168Q): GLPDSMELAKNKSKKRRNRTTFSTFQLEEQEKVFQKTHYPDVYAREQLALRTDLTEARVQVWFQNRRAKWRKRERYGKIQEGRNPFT
VAX1 (Homo sapiens, UniProt Q5SQQ9 86-172), sequence (Q5SQQ9 86-172): as the sequence (Q5SQQ9 86-172 K157R) above, with R72K counted along it
VAX1 (Homo sapiens, UniProt Q5SQQ9 86-172, T142I), sequence (Q5SQQ9 86-172 T142I): as the sequence (Q5SQQ9 86-172 K157R) above, with T57I, R72K counted along it
NKX3-2 (Homo sapiens, UniProt P78367 192-278, P234S), sequence (P78367 192-278 P234S): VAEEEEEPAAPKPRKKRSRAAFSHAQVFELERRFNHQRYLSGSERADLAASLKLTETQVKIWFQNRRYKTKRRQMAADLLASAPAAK
ALX3 (Homo sapiens, UniProt O95076 139-225, N203S), sequence (O95076 139-225 N203S): as the sequence (O95076 139-225 L168Q) above, with Q30L, N65S counted along it
HOXD13 (Homo sapiens, UniProt P35453 263-343), sequence (P35453 263-343): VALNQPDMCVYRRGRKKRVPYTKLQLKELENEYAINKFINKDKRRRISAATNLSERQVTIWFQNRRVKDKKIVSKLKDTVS
ALX3 (Homo sapiens, UniProt O95076 139-225, N203Q), sequence (O95076 139-225 N203Q): as the sequence (O95076 139-225 L168Q) above, with Q30L, N65Q counted along it
ALX3 (Homo sapiens, UniProt O95076 139-225, L168V), sequence (O95076 139-225 L168V): as the sequence (O95076 139-225 L168Q) above, with Q30V counted along it
ALX3 (Homo sapiens, UniProt O95076 139-225), sequence (O95076 139-225): as the sequence (O95076 139-225 L168Q) above, with Q30L counted along it
NKX3-2 (Homo sapiens, UniProt P78367 192-278), sequence (P78367 192-278): as the sequence (P78367 192-278 P234S) above, with S43P counted along it
HOXD13 (Homo sapiens, UniProt P35453 263-343, T313A), sequence (P35453 263-343 T313A): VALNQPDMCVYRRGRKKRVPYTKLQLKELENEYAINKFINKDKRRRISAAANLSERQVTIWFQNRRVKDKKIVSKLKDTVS

In the case of ATAAATGA, the binding signal in the assay with HOXB9 [1] was 9.72 upbm affinity estimate (log intensity, higher = more binding, comparable within an allelic series); with HOXB9 [2] it was 11 upbm affinity estimate (log intensity, higher = more binding, comparable within an allelic series); with HOXB9 [3], 10.8 upbm affinity estimate (log intensity, higher = more binding, comparable within an allelic series).
On to GGCGCAGA, for which the binding signal was 8.52 upbm affinity estimate (log intensity, higher = more binding, comparable within an allelic series) in the assay with HOXB9 [1]; 8.62 upbm affinity estimate (log intensity, higher = more binding, comparable within an allelic series) with HOXB9 [2]; 8.63 upbm affinity estimate (log intensity, higher = more binding, comparable within an allelic series) with HOXB9 [3].
Turning to CGCCGGAC, the binding signal with HOXB9 [1] was 8.48 upbm affinity estimate (log intensity, higher = more binding, comparable within an allelic series); with HOXA2 [4], 7.23 upbm affinity estimate (log intensity, higher = more binding, comparable within an allelic series); in the assay with HOXB9 [2], 8.46 upbm affinity estimate (log intensity, higher = more binding, comparable within an allelic series); with HOXA2 [5], 10.4 upbm affinity estimate (log intensity, higher = more binding, comparable within an allelic series); in the assay with HOXB9 [3], 8.52 upbm affinity estimate (log intensity, higher = more binding, comparable within an allelic series); with HOXA2 [6], 10.4 upbm affinity estimate (log intensity, higher = more binding, comparable within an allelic series). In the assay with HOXA2 [7], the binding signal is 7.32 upbm affinity estimate (log intensity, higher = more binding, comparable within an allelic series).
With CCGGACGC, the binding signal with HOXB9 [1] was 8.6 upbm affinity estimate (log intensity, higher = more binding, comparable within an allelic series); in the assay with HOXB9 [2] it was 8.5 upbm affinity estimate (log intensity, higher = more binding, comparable within an allelic series); with VAX1 [8] it was 7.11 upbm affinity estimate (log intensity, higher = more binding, comparable within an allelic series); with HOXB9 [3], 8.59 upbm affinity estimate (log intensity, higher = more binding, comparable within an allelic series); with VAX1 [9] it was 7.2 upbm affinity estimate (log intensity, higher = more binding, comparable within an allelic series); with VAX1 [10], 7.16 upbm affinity estimate (log intensity, higher = more binding, comparable within an allelic series).
Regarding ACCGGGGA, the binding signal is 8.44 upbm affinity estimate (log intensity, higher = more binding, comparable within an allelic series) with HOXB9 [1]; 8.19 upbm affinity estimate (log intensity, higher = more binding, comparable within an allelic series) with HOXB9 [2]; 9.45 upbm affinity estimate (log intensity, higher = more binding, comparable within an allelic series) with MSX2 [11]; 9.39 upbm affinity estimate (log intensity, higher = more binding, comparable within an allelic series) in the assay with MSX2 [12]; 8.23 upbm affinity estimate (log intensity, higher = more binding, comparable within an allelic series) with HOXB9 [3]; 9.41 upbm affinity estimate (log intensity, higher = more binding, comparable within an allelic series) with MSX2 [13].
As for GTGGCGGA, the binding signal in the assay with HOXB9 [1] is 8.44 upbm affinity estimate (log intensity, higher = more binding, comparable within an allelic series); in the assay with HOXB9 [2], 8.58 upbm affinity estimate (log intensity, higher = more binding, comparable within an allelic series); in the assay with HOXB9 [3], 8.61 upbm affinity estimate (log intensity, higher = more binding, comparable within an allelic series).
Consider GCGCGGCA, for which the binding signal with HOXB9 [1] is 8.49 upbm affinity estimate (log intensity, higher = more binding, comparable within an allelic series); in the assay with HOXA2 [4] it was 7.06 upbm affinity estimate (log intensity, higher = more binding, comparable within an allelic series); with HOXB9 [2], 8.54 upbm affinity estimate (log intensity, higher = more binding, comparable within an allelic series); with NKX2-6, 9.57 upbm affinity estimate (log intensity, higher = more binding, comparable within an allelic series); with MSX2 [11] it was 9.56 upbm affinity estimate (log intensity, higher = more binding, comparable within an allelic series); in the assay with ALX3 [14], 7.82 upbm affinity estimate (log intensity, higher = more binding, comparable within an allelic series). For the same sequence, the binding signal is 10.3 upbm affinity estimate (log intensity, higher = more binding, comparable within an allelic series) with HOXA2 [5]; 9.62 upbm affinity estimate (log intensity, higher = more binding, comparable within an allelic series) with MSX2 [12]; 7.75 upbm affinity estimate (log intensity, higher = more binding, comparable within an allelic series) with ALX3 [15]; 7.66 upbm affinity estimate (log intensity, higher = more binding, comparable within an allelic series) with ALX3 [16]; 8.56 upbm affinity estimate (log intensity, higher = more binding, comparable within an allelic series) with HOXB9 [3]; 7.72 upbm affinity estimate (log intensity, higher = more binding, comparable within an allelic series) with ALX3 [17]. For the same sequence, the binding signal with MSX2 [13] is 9.62 upbm affinity estimate (log intensity, higher = more binding, comparable within an allelic series); with HOXA2 [6] it was 10.4 upbm affinity estimate (log intensity, higher = more binding, comparable within an allelic series); with ALX3 [18] it was 7.83 upbm affinity estimate (log intensity, higher = more binding, comparable within an allelic series); with HOXA2 [7], 6.94 upbm affinity estimate (log intensity, higher = more binding, comparable within an allelic series).
As to CTGCCGGC, the binding signal with HOXB9 [1] is 8.63 upbm affinity estimate (log intensity, higher = more binding, comparable within an allelic series); with HOXB9 [2], 8.65 upbm affinity estimate (log intensity, higher = more binding, comparable within an allelic series); with HOXD13 [19] it was 9.44 upbm affinity estimate (log intensity, higher = more binding, comparable within an allelic series); with HOXD13 [20], 9.54 upbm affinity estimate (log intensity, higher = more binding, comparable within an allelic series); with HOXD13 [21], 9.67 upbm affinity estimate (log intensity, higher = more binding, comparable within an allelic series); in the assay with HOXB9 [3] it was 8.68 upbm affinity estimate (log intensity, higher = more binding, comparable within an allelic series). The binding signal with NKX3-2 [22] is 10.4 upbm affinity estimate (log intensity, higher = more binding, comparable within an allelic series); with NKX3-2 [23], 10.3 upbm affinity estimate (log intensity, higher = more binding, comparable within an allelic series).
